This note sets out measurements from the supplement of paper PMC10105736.

Values without a mark were called inactive.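 How the source made its calls: active = MAPPIT score above the 99th percentile of random reference set scores in the same batch; inactive = at or below it.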

Test in all cases: MAPPIT interaction score (arbitrary units); higher = stronger binary interaction signal, active = hit call of the paper
The target in one assay is RpLP2. The following applies: MAPPIT configuration: N-N; pair source set: Finley_Y2H.
The target in another assay is RpL12. The following applies: MAPPIT configuration: N-N; pair source set: Lit-BS-16.
The target in another assay is RPA2. The conditions noted are these: MAPPIT configuration: N-N; pair source set: Finley_Y2H.
A further assay has as its target ScsbetaG. The conditions noted are these: MAPPIT configuration: N-N; pair source set: Finley_Y2H.
The next assay deals with RpL35A. The conditions noted are these: MAPPIT configuration: N-N; pair source set: Finley_Y2H.
Another assay has as its target Rab26. The conditions noted are these: MAPPIT configuration: N-N; pair source set: Lit-BS-16.
In the next assay the target is Rbp1. The conditions noted are these: MAPPIT configuration: N-N; pair source set: Finley_Y2H.
Another assay has as its target RIC-3. The following applies: MAPPIT configuration: N-C; pair source set: screen_3.
A further assay concerns the target Sod3. The following applies: MAPPIT configuration: N-C; pair source set: screen_4.
In a further assay the target is RpS10b. The conditions noted are these: MAPPIT configuration: N-N; pair source set: DPIM.
The target of a further assay is REPTOR-BP. The conditions noted are these: MAPPIT configuration: N-N; pair source set: Curagen_high_conf.
For a further assay, the target named is ReepB. The following applies: MAPPIT configuration: N-N.
A further assay has as its target RpS20. The following applies: MAPPIT configuration: N-N; pair source set: Curagen_low_conf.
A further assay deals with hpo. The conditions noted are these: pair source set: Lit-BM-16.
In the next assay the target is yki. The conditions noted are these: pair source set: Lit-BM-16.
The target of a further assay is RpL37A. The conditions noted are these: MAPPIT configuration: N-N; pair source set: Curagen_high_conf.
The next assay addresses Rgk3. The following applies: MAPPIT configuration: N-N; pair source set: Curagen_low_conf.
The target of a further assay is RFeSP. The conditions noted are these: MAPPIT configuration: N-N; pair source set: RRS.
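Further: HEK293T cells with Epo stimulation, STAT-responsive firefly luciferase reporter, fold induction versus unstimulated cells divided by the larger fold induction of two negative controls lacking either bait or prey.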

B1: CG1307 (protein)
chain: MGDKLLDPTQIINGLAVMLSFFVGYRYALKRGDAKDSVTEGAATPFSQESSVSSGSEASVSDKGYGGLNDNFKMVLVVRNDLKMGKGKIAAQCGHGAVGAYQRAVVRTPRLLRSWENCGCAKIAVRVESEAELMAIKKEAERQQLNTCLIRDAGRTQIEANSKTVLAVGPAAAADIDRVTGHLKLL
B1: in the assay with RpLP2, the MAPPIT interaction score was 0.942.

B2: Lap1 (protein)
chain: MPLLSKCFPCFKFKREEVIDKLDYSNTPLTDFPEVWQHERTLEELYLSTTRLQALPPQLFYCQGLRVLHVNSNNLESIPQAIGSLRQLQHLDLNRNLIVNVPEEIKSCKHLTHLDLSCNSLQRLPDAITSLISLQELLLNETYLEFLPANFGRLVNLRILELRLNNLMTLPKSMVRLINLQRLDIGGNEFTELPEVVGELKSLRELWIDFNQIRRVSANIGKLRDLQHFEANGNLLDTLPSELSNWRNVEVLSICSNSLEAFPFSVGMLKSLVTFKCESNGLTELPDSISYLEQLEELVLSHNKLIRLPSTIGMLRSLRFLFADDNQLRQLPDELCSCQQLSVLSVANNQLSALPQNIGNLSKMKVLNVVNNYINALPVSMLNLVNLTSMWLSDNQSQPLVPLQYLDASTKTQLTCFMLPQVTFKMNSIQAQQQAQEQYEFVYANQQQPHASPSRRICFAEEATILSNAKAQPAPNYPSFVAAPPTPTPDQMAGSVRLMRSPTPYPKELRQMSKYVRQAQAATSSANASEVREARVVTNGQIHCDSNNANQDVVDQATTSAIYGIAPETTHIYGVYQQPQQMAHPVPTQEYYGLPLVNYEAHYQQLYVEANTPLPTTHLNGDQDYELQPLQQQPMQQQALPTPRLEPPPYHIARVYTKKTPEDLNLYESMRQRKQQQQLQEQTIYQDALNSNSNFKTTAIGAQDVEESVDQLDYQNNISNNLEPNPEEEDQELDDTMSQHSLNSTATNNTSKASHKKSTWIFGVHKNPTVKQVTLKWENSIGFDIAELLNQVGIFVSSITPNTNAARLLNLNDKLLEIDGYDLTNANLSDAKRVLLNCGTVMNIMLSRK
Regarding B2, the MAPPIT interaction score with RpL12 is -0.0144.

B3: Lip3 (protein)
chain: MTRGALKVTILLVGLGLVLAGSRPISDCGERIEDDGYPMERHEVVTSDNYILTMHRIPYSPKTGESSNRPVAFLMHGMLSSSSDWVLMGPERSLAYMLADAGYDVWMGNARGNTYSKAHKYWPTYWQIFWNFSWNEIGMYDVPAMIDYVLAKTGQQQVQYVGHSQGTTVYLVMVSERPEYNDKIKSAHLLGPAAYMGNMKSPLTRAFAPILGQPNAIVEVCGSMEFMPSNKFKQDLGIEMCQATSPYADMCANEIFLIGGYDTEQLDYELLEHIKATSPAGASVNQNLHFCQEYNSGKFRKFDYTALRNPYEYGSYFPPDYKLKNAKAPVLLYYGANDWMCDVSDVRKLRDELPNMALDYLVPFEKWAHLDFIWGTEARKYVYDEVLKQMQSYE
Regarding B3, the MAPPIT interaction score in the assay with RPA2 was 0.346; with ScsbetaG, 1.35.

B4: Archease (protein)
chain: MEVEFSRENFLLPEMKYEYLDHTADVQIHGWGSSLKEAFEQCGVAMFGYMTELDYVSVEQCFEIEAHGDDLESLLFHFLDELLFLFSAEPYLVCKKLEITKFDVENFEISCHCYGEPFELGKHPQGTEVKAITYSAMQIIQDVEASNYEVFVIIDI
Regarding B4, in the assay with RpL35A, the MAPPIT interaction score is -0.294.

B5: Phb1 (protein)
chain: MAAQFFNRIGQMGLGVAVLGGVVNSALYNVEGGHRAVIFDRFTGIKENVVGEGTHFFIPWVQRPIIFDIRSQPRNVPVITGSKDLQNVNITLRILYRPIPDQLPKIYTILGQDYDERVLPSIAPEVLKAVVAQFDAGELITQREMVSQRVSQELTVRAKQFGFILDDISLTHLTFGREFTLAVEMKQVAQQEAEKARFVVEKAEQQKLASIISAEGDAEAAGLLAKSFGEAGDGLVELRRIEAAEDIAYQLSRSRGVAYLPSGQSTLLNLPSTIAQ
For the molecule B5, the MAPPIT interaction score with Rab26 was 0.345.

B6: Rsf1 (protein)
chain: MGDQRGTRVYVGNLTDKVKKDDLEGEFTKYGKLNSVWIAFNPPGFAFVEFEHRDDAEKACDILNGSELLGSQLRVEISKGRPRQGRRGGPMDRGGRRGDFGRHSITSGGSGGGGFRQRGSSGSSSRHTERGYSSGRSGASSYNGREGGGSGFNRREVYGGGRDSSRYSSGSSASYGRTGGQSAGRFRSRSPVGNHRF
B6: the MAPPIT interaction score with Rbp1 was 0.372.

B7: Nplp2 (protein)
chain: MAKLAICILVFALFALALSARVPREESNPAQEFLTKAQGDFNEFIEKLKALDAKKVEGLFKDGLNTVQEGLQKLNETFLQAPAAST
Turning to B7, the MAPPIT interaction score is 0.0485 with RIC-3 and 2.23 with Sod3.

B8: Csp (protein)
chain: MSAPGMDKRKLSTSGDSLYEILGLPKTATGDDIKKTYRKLALKYHPDKNPDNVDAADKFKEVNRAHSILSNQTKRNIYDNYGSLGLYIAEQFGEENVNAYFVVTSPAVKAVVICCAVITGCCCCCCCCCCCNFCCGKFKPPVNESHDQYSHLNRPDGNREGNDMPTHLGQPPRLEDVDLDDVNLGAGGAPVTSQPREQAGGQPVFAMPPPSGAVGVNPFTGAPVAANENTSLNTTEQTTYTPDMVNQKY
On to B8, for which the MAPPIT interaction score with RpS10b was 1.05.

B9: REPTOR (protein)
chain: MTENQLYPMSSEFFDTGSNSSSNTLKYDLYSLGSTVVGAALPTLTINTGYGSSSSNNNNTNNNNNNSSSHSSSSNCSTSTTNTCNVMLSTTAITIPRSSNHNQIHHHPYQQSDLQTPRHHPSPLHTLPSMTHQQNQLQQQQQQQHHNQQQQLQQSHLALGELSDFGLDALDAASLSPTLLQDVSLSAVSPLSTTLYNGNTSGAGSSNGIGSGSGGYFTPDMSHSLSLNVVSEQVLLQEATTPNELLYEMTPNSNAMWSDISSAIIHTKHEPFSLDDDYIFPNDKAEIQAADLSDLNGGDFLDVIGNIEDFLPQTAVTQSVNFLLSPQAQGQDALVAPPMELLQQQQQNHQQLQVGSLPQLQTLLTLSQQQQSNSSSTSPYEIYHSTPQKPQQQQLSASFSPGSQASQSPLTPPPPPHANRPQYQMVKSRNMQELIKKGFPMSSPPERSILSQSAALSPGGSSGFGSSASGNSTTTSNQTSGSAVRKSFGYQSAVENSQLSRLSSSAPTHLGLEHIWMRREPRQHLLSTGSLAEAESFSSLSTGSVLSPDGIDFSQDDEDDNSSENSDNYDDCSSDNGLSEDEDETRTSTPNHLSSSKGKERFFWQYNVQAKGPKGKRLVFQSKLEDPHVLNEVTDPVFSPTCSVRGIKVYKHSGKARKGDGNDLTPNARKLHNIGKELDKLSRTINDMTPVSELPFNVRPKSRKEKNKLASRACRLKKKAQHEANKIKLFGLEIEHSEFNVKAVEISYNPSIFVL
B9: the MAPPIT interaction score with REPTOR-BP is 0.721.

B10: wol (protein)
chain: MWTCLCQLCFYLLSTLAVAALSIAALVLYKTKPYPNIKRHKDEETFLDPHTIKTVTFPSLEDSPSLELSVIVPAYNEEQRLPSMLDECLAFLEQKSAGTPNFTYEVIVVSDGSQDATVSVALGYSKKHGAEKVRVLELIENRGKGGAVRMGMLSARGRNLLFADADGATKFPDYDKLEVALKQLAPEWRDDGIAIGSRAHLENDAIATRSFFRTILMHGFHFLVWLFAVRSIRDTQCGFKLFTRTTARKLFTSLHVERWAFDVELLYLAENLKLPMSEVAVRWTEIDGSKLTPFWSWLQMGRDLFMIWVRYLVGAWRIASIQKKEK
With B10, in the assay with ReepB (pair source set: Lit-BS-16), the MAPPIT interaction score is 0.541.

B11: hpo (protein)
chain: MSEPEVTSVVDMKSPNISSSCSFFKLKKLSEESLLQPPEKVFDIMYKLGEGSYGSVYKAVHKESSSIVAIKLVPVESDLHEIIKEISIMQQCDSPYVVRYYGSYFKQYDLWICMEYCGAGSVSDIMRLRKKTLTEDEIATILSDTLQGLVYLHLRRKIHRDIKAANILLNTEGYAKLADFGVAGQLTDTMAKRNTVIGTPFWMAPEVIEEIGYDCVADIWSLGITALEMAEGKPPYGEIHPMRAIFMIPQKPPPSFREPDRWSTEFIDFVSKCLVKEPDDRATATELLEHEFIRNAKHRSILKPMLEETCAIREQQRANRSFGGVLAASQAKSLATQENGMQQHITDNAFMEDPGTLVPEKFGEYQQSSASDATMIAHAEQGVDEGTLGPGGLRNLSKAAAPAAASSAASPLDMPAVDSGTMVELESNLGTMVINSDSDDSTTAKNNDDQKPRNRYRPQFLEHFDRKNAGDGRGDEKPIATEYSPAAAEQQQQQQQQQQQQQQDEQHLASGANDLNNWEHNMEMQFQQISAINQYGLQQHQQQQQVLMAYPLMNEQLIALNNQPNLLLSNAAPMGQQGIPAAAPAQPPPAYQNQHMHTQSHAYVEGEFEFLKFLTFDDLNQRLCNIDHEMELEIEQLNKKYNAKRQPIVDAMNAKRKRQQNINNNLIKI
Turning to B11, the MAPPIT interaction score with RpS20 is 2.67 (active); in the assay with hpo (MAPPIT configuration: N-C), 1.43; with hpo (MAPPIT configuration: N-N), -0.987; in the assay with yki (MAPPIT configuration: N-C), -0.198; with yki (MAPPIT configuration: N-N), -0.76.

B12: Cyp12a4 (protein)
chain: MLKVRSALSLIQSQKATLSLATQKRWQTNVATAEAREDSEWLQAKPFEQIPRLNMWALSMKMSMPGGKYKNMELMEMFEAMRQDYGDIFFMPGIMGNPPFLSTHNPQDFEVVFRNEGVWPNRPGNYTLLYHREEYRKDFYQGVMGVIPTQGKPWGDFRTVVNPVLMQPKNVRLYYKKMSQVNQEFVQRILELRDPDTLEAPDDFIDTINRWTLESVSVVALDKQLGLLKNSNKESEALKLFHYLDEFFIVSIDLEMKPSPWRYIKTPKLKRLMRALDGIQEVTLAYVDEAIERLDKEAKEGVVRPENEQSVLEKLLKVDRKVATVMAMDMLMAGVDTTSSTFTALLLCLAKNPEKQARLREEVMKVLPNKNSEFTEASMKNVPYLRACIKESQRLHPLIVGNARVLARDAVLSGYRVPAGTYVNIVPLNALTRDEYFPQASEFLPERWLRSPKDSESKCPANELKSTNPFVFLPFGFGPRMCVGKRIVEMELELGTARLIRNFNVEFNYPTENAFRSALINLPNIPLKFKFIDLPN
As to B12, the MAPPIT interaction score in the assay with RpL37A is -0.0129.

B13: Pdf (protein)
chain: MARYTYLVALVLLAICCQWGYCGAMAMPDEERYVRKEYNRDLLDWFNNVGVGQFSPGQVATLCRYPLILENSLGPSVPIRKRNSELINSLLSLPKNMNDAGK
B13: the MAPPIT interaction score with ReepB (pair source set: Finley_Y2H) is 2.66.

B14: eEF1gamma (protein)
chain: MVKGTLYTYPENFRAYKALIAAQYSGAQVKVADNFKFGETNKSAEFLKKFPGGKVPAFETAEGQYLSESNAIAYLLANEQLRGGKCPFVQAQVQQWISFADNEIVPASCAWVFPLLGILPQQKNSTAKQEAEAVLQQLNQKLQDATFLAGERITLADIVVFSSLLHLYEYVLEPSVRSAFGNVNRWFVTILNQKQVQAVVKDYKLCEKALVFDPKKYAEFQAKTGAAKPQQQAQQQKQEKKPKEKKEAPKKAAEPAEELDAADEALAAEPKSKDPFDALPKGTFNFDDFKRVYSNEDEAKSIPYFFDKFDAENYSIWFGEYKYNEELSKVFMSCNLITGMFQRLDKMRKAAFASVCLFGEDGNSTISGIWVWRGQDLAFTLSPDWQIDYEVYDWKKLDAKSEETKKLVTQYFSWSGTDKDGRKFNQGKIFK
On to B14, for which, in the assay with Rgk3, the MAPPIT interaction score was -0.0165.

B15: E(spl)m4-BFM (protein)
chain: MCQNKINTNNTMTIKSNKKLSYSVKKLLQKIFKQQQRVEEEQNLKNALKANSLESLESMENSRNADLESASICASLESCENEANERLSQSCEIEDYDFEQLPTVPVHFVRTAHGTFFWTAVSDLPADNDLVEPLYCSTSNAIAIPQDRWVQA
With B15, the MAPPIT interaction score with RFeSP is 0.268.
